{"source": "paper PMC11208138", "experiment_in_all_cases": "cross-link between two proteins; cross-linking mass spectrometry", "key": {"[1]": {"target": "PHD finger-like domain-containing protein 5A (UniProt Q7RTV0)", "sequence (Q7RTV0 whole entry, the tested form may be a part)": "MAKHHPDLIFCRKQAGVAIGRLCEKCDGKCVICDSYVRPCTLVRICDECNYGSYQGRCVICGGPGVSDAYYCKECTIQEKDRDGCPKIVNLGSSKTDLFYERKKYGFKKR"}, "[2]": {"target": "Small nuclear ribonucleoprotein Sm D2 (UniProt P62316)", "sequence (P62316 whole entry)": "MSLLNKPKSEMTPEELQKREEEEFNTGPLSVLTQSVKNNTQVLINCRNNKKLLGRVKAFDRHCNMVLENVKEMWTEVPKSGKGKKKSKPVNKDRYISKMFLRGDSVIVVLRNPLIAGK"}, "[3]": {"target": "Splicing factor 3B subunit 5 (UniProt Q9BWJ5)", "sequence (Q9BWJ5 whole entry)": "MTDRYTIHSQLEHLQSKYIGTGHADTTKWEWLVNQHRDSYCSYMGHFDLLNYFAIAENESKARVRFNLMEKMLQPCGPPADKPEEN"}, "[4]": {"target": "THO complex subunit 4 (UniProt Q86V81)"}}}
{"substance": "Splicing factor 3B subunit 1, O75533", "values": [{"measurement": "listed as a hit", "setting": "[1]", "value": "yes"}]}
{"substance": "Small nuclear ribonucleoprotein F, P62306", "values": [{"measurement": "listed as a hit", "setting": "[2]", "value": "yes"}]}
{"substance": "PHD finger-like domain-containing protein 5A, Q7RTV0", "values": [{"measurement": "listed as a hit", "setting": "[3]", "value": "yes"}]}
{"substance": "Enhancer of rudimentary homolog, P84090", "values": [{"measurement": "listed as a hit", "setting": "[4]", "value": "yes"}]}
